Source: PubChem (National Center for Advancing Translational Sciences (NCATS))
Shown are actives, neighbours in structure and some others; about 8.1% of the full set was active somewhere.
KB-3-1 cytotox: KB-3-1 parental cell cytotoxicity | KB-3-1 viability, CellTiter-Glo ATP luminescence, 72 h | 400,000 compounds, 1.4% hits | Potency, µM (highest dose often 46.1 µM), usual class: cytotoxic; note: % is set by controls: 0 for no effect and ±100 for the full control effect; nearly all actives have a fitted effect of over 60% in size
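Parental KB-3-1 viability, qHTS format: 72 h compound exposure, 37 °C; CellTiter-Glo; media-only wells and DMSO plates as controls; concentration-effect fits on corrected data.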
MCF10A rereplic: inducers of DNA re-replication in MCF 10A breast cells | MCF 10A DNA re-replication, Hoechst nuclear intensity, 48 h | Potency, µM (top dose mostly 46.1 µM), for the others: at the highest dose activity, positive = re-replication, usual class: activators | 350,000 compounds, 2.9% hits | AID 624296; note: % of control where 0% means no effect; nearly all actives have a fitted effect of over 50% in size
ELG1 repair inh: blocks ELG1-dependent DNA repair in HEK293T cells. Potency, µM (doses to about 46.1 µM), for inactives: at the top dose activity change, negative = inhibition, most hits filed as inhibitors. HEK293T ELG1-luciferase reporter, luminescence, 16 h; DNA damage induced by 5-fluorouridine. 330,000 compounds, 2.3% hits; note: % is set by controls: 0 for no effect and ±100 for the full control effect; nearly all actives have a fitted effect of over 55% in size
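5-Fluorouridine DNA damage + compound/DMSO, 2,000 cells/well, 16 h, 37 °C/5% CO2. ONE-Glo, 30 min RT, luminescence. Readout = decrease in reporter signal.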
KB-V1 MDR tox: kills drug-selected multidrug resistant KB-V1 cells. KB-V1 MDR cells viability, CellTiter-Glo, 72 h. Potency, µM (doses to about 46.1 µM), hits mostly cytotoxic. 400,000 compounds, 3.4% hits. AID 1347076; note: % is set by controls: 0 for no effect and ±100 for the full control effect; nearly all actives have a fitted effect of over 60% in size
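KB-V1 cells (P-gp-expressing MDR subline of KB-3-1) in phenol-red-free DMEM with 10% FBS were exposed to library compounds over a concentration series for 72 h at 37 degrees C. Viability read by CellTiter-Glo luminescence; concentration-effect curves fitted after normalization.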
SW480 rereplic: inducers of DNA re-replication in SW480 colon cancer cells; AID 624297; 340,000 compounds, 1.8% hits; SW480 DNA re-replication, Hoechst DNA content imaging, 48 h; Potency, µM (titrated, usually from 46.1 µM), inactives show top-dose re-replication activation, actives largely listed as activators; note: % of control where 0% means no effect; nearly all actives have a fitted effect of over 55% in size
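250 cells/well; 23 nL cpd via pin tool; 48 hr, 37 C, 5% CO2; Hoechst 40 min; imager read of total nuclear intensity, ex 405/em 500-530 nm.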
* = called active by the depositor; i = inactive; u = inconclusive; x = not tested or not shown; ! = not active in a repeat; [ ] = remark or other dose. Calls come from the whole dose curve; as a rule, active = well fitted curve in the direction sought with a large enough effect; inconclusive = small, poorly fitted or top-dose-only effect, or another doubt; inactive = no such curve, though single readings can be large; an effect the other way counts as inactive or inconclusive. Potency is the fitted concentration of half-maximal effect.

SMILES | KB-3-1 cytotox | MCF10A rereplic | ELG1 repair inh | KB-V1 MDR tox | SW480 rereplic
COc1ccc(C=CC(=O)c2ccc([N+](=O)[O-])cc2)cc1 | i | -8% | x | i | -3%
Cc1ccc(C(=O)OCC(=O)Nc2sccc2C(N)=O)cc1NC(=O)c1ccco1 | u | 6% | 8.2µM* | i | -2%
COc1ccc(N(C(=O)CCl)C(C(=O)NC2CCCCC2)c2cccnc2)cc1 (configuration not stated) | 10µM* | 18µM* | 21µM* | 21µM* | u
COc1ccc(NC(=O)c2cccc(NC(=O)c3ccccc3)c2)cc1 | i | 6% | 23% | i | -1%
O=C(NC(=S)Nc1ccc(S(=O)(=O)N2CCCCC2)cc1)c1cccs1 | u | 7% | -8% | 3.3µM* | 13%
CC(=O)N(O)CCCCCNC(=O)CCC(=O)N(O)CCCCCNC(=O)CCC(=O)N(O)CCCCCN | 21µM*! | u | -19% | u | 2.5µM*!
O=C1C=C(c2ccc3[nH]ccc3c2)C[C@@H](c2ccc(Cl)cc2)C1 | i | 10µM* | u | i | 23%
COc1ccc(CCNC(=O)C(=O)NCC2CCCO2)cc1 (configuration not stated) | i | -10% | 10% | i | -7%
CN(C)C1(CNC(=O)Nc2ccccc2)CCCCC1 | i | 3% | 20% | i | -11%
CC(C)c1ccc2oc(=O)cc(CN3CCN(c4ccccc4)CC3)c2c1 | i | 1% | -27% | i | -5%
CN1c2ccccc2C(C)(C)C12CC(c1ccc(S(=O)(=O)N3CCCCC3)cc1)=NO2 (configuration not stated) | i | -6% | 5% | u | 2%
COc1ccc(S(=O)(=O)N2CCOCC2)cc1NC(=O)CO/N=C/c1ccccc1OC(F)F | i | 30% | u | u | u
CCC1CCCCN1S(=O)(=O)c1ccc(NC(=O)c2cccs2)cc1 (configuration not stated) | i | u | 21µM* | i | 6%
CCOC(=O)c1c(NC(=O)C2CCCN2S(=O)(=O)c2cccc3nsnc23)sc(C)c1C (configuration not stated) | i | 14% | x | i | -1%
NCCCCc1ccc2ccc3cccc4ccc1c2c34 | i | u | 1% | i | 27%
CC1(C(=O)NC(=S)NNC(=O)c2ccncc2)CCCCC1 | u | 11% | -3% | u | 9.2µM*
O=C(CN(c1cccc(C(F)(F)F)c1)S(=O)(=O)c1ccccc1)N1CCOCC1 | i | 4% | -2% | i | -4%
O=[N+]([O-])c1cncc([N+](=O)[O-])c1Nc1cccc(O)c1 | u | 29% | u | 23µM* | u
C[C@@H]1O[C@H](C2CCCC2)Cc2[nH]c(=S)[nH]c(=O)c21 | 16µM* | x | x | u | x
C=CCOc1ccc(/C=C2\SC(N)=NC2=O)cc1OC | i | 2% | u | i | 0%
Cc1cccc(Nc2nc(-c3ccccn3)cs2)n1 | 9.2µM* | 21% | u | 0.52µM* | u
O=C(COc1ccccc1Br)NC(=O)NC1CCCC1 | i | -15% | u | i | 15µM*
O=C(/C=C/c1ccc(Cl)cc1)Nc1cc(S(=O)(=O)N2CCOCC2)ccc1N1CCOCC1 | u | 11% | 26µM* | u | u
Cc1cc(NC(=O)c2sccc2C)n(-c2nc3ccccc3[nH]2)n1 | u | u | u | u | 11%
Cn1c(=O)oc2cc(S(=O)(=O)Nc3ccccc3)ccc21 | i | -13% | 29% | i | -2%
SMILES | KB-3-1 cytotox | MCF10A rereplic | ELG1 repair inh | KB-V1 MDR tox | SW480 rereplic
O=C1NC(=O)/C(=C/c2cccc3ccccc23)S1 | i | 7% | 0% | i | 0%
O=C(NCCc1ccccc1)C(=O)NCC1OCCN1S(=O)(=O)c1ccc([N+](=O)[O-])cc1 (configuration not stated) | i | u | u | u | -20%
Cn1nc(C(=O)NCc2ccccc2)c2ccccc2c1=O | i | 20% | u | i | -1%
COc1ccc(CN2CCN(Cc3cc(=O)oc4cc(C)ccc34)CC2)c(OC)c1OC | i | 6.5µM* | u | i | 10%
FC(F)(F)c1cccc(NC(=S)NCc2ccc(Cl)cc2)c1 | u | 18µM* | u | u | 7%
Cn1c(-c2ccc(Cl)cc2)ccc(C#N)c1=O | u | -178%[0.0737 µM] | 21% | 5.8µM* | 1%
COc1ccc(CC(=O)Nc2sc3c(c2C(N)=O)CCCC3)cc1OC | u | 7% | u | 13µM* | 2%
Cc1ccccc1-c1cccc([C@@H]2C[C@H]3[C@H](CON3C)CN2Cc2ccccc2)c1 | i | 18µM* | x | i | 10%[9.22 µM]
O=S(=O)(Nc1nc(CN2CCOCC2)nc2sc3c(c12)CCCC3)c1cc(F)ccc1F | i | 2% | 1% | 10µM* | 3%
O=C(Nc1ccc(F)cc1)c1sccc1SCc1cccc(C(F)(F)F)c1 | i | u | 0% | u | 0%
COc1cc2nc(C3CCC3)nc(N3CCN(c4ccccc4OC)CC3)c2cc1OC | i | u | 12µM* | 7.3µM* | u
O=C(Nc1cccn(Cc2c(Cl)cccc2Cl)c1=O)c1ccccc1Cl | u | 16% | 2% | 5.8µM* | 1%
Cc1ccc(SCC(=O)NC(=O)NC(C)C)c(C)c1 | i | 23% | -7% | i | -5%
O=S(=O)(c1cccc(Cl)c1)N1CCN(c2nc(-c3ccccc3)nc3ccccc23)CC1 | u | x | x | i | x
Cc1nc(SCc2cccc(F)c2)c2oc3ccccc3c2n1 | i | 2% | 21µM* | i | -4%
CCN(C(=O)/C=C/c1ccc(OC)cc1)C1CCCCC1 | i | 20% | u | u | -4%
O=C(NC1CC2CCC(C1)N2C(=O)NCc1ccccc1)C1CC1 (configuration not stated) | i | 9% | -3% | i | -1%
Cc1ccc2c(C)c(C(=O)N(Cc3ccc(F)cc3)C3CCS(=O)(=O)C3)oc2c1 (configuration not stated) | u | 21% | u | u | u
O=C(Nc1ccc2c(c1)OCO2)C1CC(c2ccc(Cl)cc2)=NO1 (configuration not stated) | i | 3% | 1% | i | 2%
COc1cc(CCC(=O)Nc2ccc(Cl)c(C(F)(F)F)c2)cc(OC)c1OC | i | 17% | u | 16µM* | 2%
